# The source made the active and inactive calls.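 The calls were made as follows: active = high combined rank on largest and smallest cell-count-weighted shift across three tests, rank score above 45, floors 50 and 25 (some results past the limit were not filed as active); inactive = the rest.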
# Test: LNCaP granularity increase inducers, single-point recheck – cell-based, side scatter shift, flow cytometry, confirmation (AID 1069);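 also: LNCaP human prostate cancer cells in low-serum medium with charcoal-stripped FBS; percent of cells with raised granularity gated so DMSO controls show 10%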
# Conditions: LNCaP differentiation, 4 d, at 100 µM, stronger effect = higher value
row,Structure (SMILES),side scatter shift
1,Cn1c(C(=O)NCCC2=CCCCC2)cc2c(=O)n3ccccc3nc21,11.5% (inactive)
2,CCc1ccc(-c2nc(CN3CCCC(C(=O)NCCc4ccc(OC)c(OC)c4)C3)c(C)o2)cc1 (stereo unspecified),25% (inactive)
3,Cn1c(=O)cc(OCC(=O)NCCCN2CCN(c3ccccc3F)CC2)c2ccccc21,66.5% (active)
4,Cc1ccc(-c2noc(CCC(=O)NCCCN3CCN(c4cccc(Cl)c4)CC3)n2)cc1,31.8% (inactive)
5,Cc1ccc(C)c(N2CCN(C(=O)CCNC(=O)Cn3ccc4ccccc4c3=O)CC2)c1,25% (inactive)
6,O=C(NCCCN1CCN(c2ccccc2F)CC1)C1CCCN(S(=O)(=O)c2cnc[nH]2)C1 (stereo unspecified),7.3% (inactive)
7,Cc1ccccc1-c1nc(CN2CCC(C(=O)NCCC3=CCCCC3)CC2)c(C)o1,9.1% (inactive)
8,CCCc1cc(-c2n[nH]c(C)c2-c2ccc(C(=O)OCC)o2)c(O)cc1O,42.9% (inactive)
9,Cn1c(=O)[nH]c(=O)c2c1nc(Br)n2CCCSc1nc2ccccc2o1,0% (inactive)
10,Cc1ccc2c(c1)c1c(n2CC(O)CNC(CO)(CO)CO)CCCC1 (stereo unspecified),34.3% (inactive)
11,CCOC(=O)N1CCC(=C2c3ccc(Cl)cc3CCc3cccnc32)CC1,28.6% (inactive)
12,Cc1ccc(C)c2[nH]c(=O)c(CN(CCN3CCCC3)C(=O)Nc3cccc(Cl)c3)cc12,20% (inactive)
13,Oc1ccccc1CNc1nc2ccccc2n1CCN1CCCCC1,22.7% (inactive)
14,Cc1oc(-c2ccc(Cl)cc2)nc1CN1CCCC(C(=O)NCCCN2CCCC2=O)C1 (stereo unspecified),14% (inactive)
15,Cc1ccc(NC(=O)CCNS(=O)(=O)c2ccc3c(c2)oc(=O)n3C)c(C)c1,1.7% (inactive)
16,COc1ccc2nc(NC(=O)C(NS(=O)(=O)c3cccs3)C(C)C)sc2c1 (stereo unspecified),35.8% (inactive)
17,Cc1ccccc1-c1nc(CN2CCC(C(=O)O)CC2)c(C)o1,3.7% (inactive)
18,Cc1ccc2c(c1)NC(=O)C(CC(=O)NCCCN1CCN(c3cc(Cl)ccc3C)CC1)O2 (stereo unspecified),0% (inactive)
19,CN(C(=O)c1ccccn1)c1nnc(-c2cccnc2)s1,8.3% (inactive)

row,Structure (SMILES),side scatter shift
1,N#CC(C(=O)c1ccco1)c1ccccn1 (stereo unspecified),2.5% (inactive)
2,Cc1ccc2c(c1)c1c(n2CC(O)Cn2c(C)nc3ccccc32)/C(=N\O)CCC1 (stereo unspecified),18.8% (inactive)
3,O=C(CCNC(=O)Cn1ccc2ccccc2c1=O)NCCCN1CCN(c2ccc(F)cc2)CC1,21.8% (inactive)
4,CCS(=O)(=O)N1CCC(C(=O)NCCCN2CCN(c3ccccc3F)CC2)CC1,13.3% (inactive)
5,CCCCOc1ccccc1NC(=O)Cn1c(-c2nonc2N)nc2ccccc21,19.2% (inactive)
6,Cn1c(C(=O)NCCN2CCN(c3ccccc3F)CC2)cc2c(=O)n(C)c3ccccc3c21,50% (inactive)
7,COC(=O)c1[nH]c2c(c1C)C(=O)CCC2,7.2% (inactive)
8,C=CCn1c(=N)n(CC(O)COc2ccc(OC)cc2)c2ccccc21 (stereo unspecified),18.9% (inactive)
9,COCCCN(C(=O)Nc1ccccc1)C(C)c1ccncc1 (stereo unspecified),9.2% (inactive)
10,Cc1ccccc1-c1nc(CN2CCC(C(=O)NCCCN3CCOCC3)CC2)c(C)o1,78.9% (active)
11,CCOC(=O)CSc1nnc(CNC(=O)c2ccccc2OC)n1-c1ccc(OC)cc1,11.3% (inactive)
12,CC(C)(C)OC(=O)N1CCC(C(=O)N2CCCCCC2)CC1,16.1% (inactive)
13,COc1ccc(Cl)c(N2CCN(CCCNC(=O)Nc3ccc(C)cc3)CC2)c1,26.3% (inactive)
14,COC(=O)Nc1sccc1C(=O)Nc1sccc1C(=O)OC,18.8% (inactive)
15,Cc1ccc(C2=Nc3ccccc3NC(C)(c3ccc(C)o3)C2)o1 (stereo unspecified),7.1% (inactive)
16,CCOC(=O)c1cc2c(=O)n3ccccc3nc2n(CCCOC)c1=NC(=O)c1cccnc1,9.9% (inactive)
17,CCOC(=O)c1[nH]c(C)c(C(=O)NC2CCCCCC2)c1C,4.8% (inactive)
18,CCN1CCN(c2ncc(C(=O)Nc3cc(Cl)c(OC)cc3OC)c3ccccc23)CC1,53.7% (inactive)
19,COC(=O)c1cc2oc3ccccc3c2n1CC(=O)Nc1ccccc1OC,18.9% (inactive)

# Same assay, conditions: LNCaP differentiation, 4 d, side scatter shift, at 10 µM, stronger effect = higher value
row,Structure (SMILES),side scatter shift
1,Cn1c(C(=O)NCCC2=CCCCC2)cc2c(=O)n3ccccc3nc21,5.75%
2,CCc1ccc(-c2nc(CN3CCCC(C(=O)NCCc4ccc(OC)c(OC)c4)C3)c(C)o2)cc1 (stereo unspecified),17.3%
3,Cn1c(=O)cc(OCC(=O)NCCCN2CCN(c3ccccc3F)CC2)c2ccccc21,4.5%
4,Cc1ccc(-c2noc(CCC(=O)NCCCN3CCN(c4cccc(Cl)c4)CC3)n2)cc1,11.5%
5,Cc1ccc(C)c(N2CCN(C(=O)CCNC(=O)Cn3ccc4ccccc4c3=O)CC2)c1,10%
6,O=C(NCCCN1CCN(c2ccccc2F)CC1)C1CCCN(S(=O)(=O)c2cnc[nH]2)C1 (stereo unspecified),4.1%
7,Cc1ccccc1-c1nc(CN2CCC(C(=O)NCCC3=CCCCC3)CC2)c(C)o1,24.8%
8,CCCc1cc(-c2n[nH]c(C)c2-c2ccc(C(=O)OCC)o2)c(O)cc1O,5.15%
9,Cn1c(=O)[nH]c(=O)c2c1nc(Br)n2CCCSc1nc2ccccc2o1,8%
10,Cc1ccc2c(c1)c1c(n2CC(O)CNC(CO)(CO)CO)CCCC1 (stereo unspecified),12.4%
11,CCOC(=O)N1CCC(=C2c3ccc(Cl)cc3CCc3cccnc32)CC1,6.25%
12,Cc1ccc(C)c2[nH]c(=O)c(CN(CCN3CCCC3)C(=O)Nc3cccc(Cl)c3)cc12,49.6%
13,Oc1ccccc1CNc1nc2ccccc2n1CCN1CCCCC1,12.2%
14,Cc1oc(-c2ccc(Cl)cc2)nc1CN1CCCC(C(=O)NCCCN2CCCC2=O)C1 (stereo unspecified),13.6%
15,Cc1ccc(NC(=O)CCNS(=O)(=O)c2ccc3c(c2)oc(=O)n3C)c(C)c1,5.85%
16,COc1ccc2nc(NC(=O)C(NS(=O)(=O)c3cccs3)C(C)C)sc2c1 (stereo unspecified),3.1%
17,Cc1ccccc1-c1nc(CN2CCC(C(=O)O)CC2)c(C)o1,1.25%
18,Cc1ccc2c(c1)NC(=O)C(CC(=O)NCCCN1CCN(c3cc(Cl)ccc3C)CC1)O2 (stereo unspecified),7.35%
19,CN(C(=O)c1ccccn1)c1nnc(-c2cccnc2)s1,2.1%

row,Structure (SMILES),side scatter shift
1,N#CC(C(=O)c1ccco1)c1ccccn1 (stereo unspecified),10.3%
2,Cc1ccc2c(c1)c1c(n2CC(O)Cn2c(C)nc3ccccc32)/C(=N\O)CCC1 (stereo unspecified),10.1%
3,O=C(CCNC(=O)Cn1ccc2ccccc2c1=O)NCCCN1CCN(c2ccc(F)cc2)CC1,7.25%
4,CCS(=O)(=O)N1CCC(C(=O)NCCCN2CCN(c3ccccc3F)CC2)CC1,12.6%
5,CCCCOc1ccccc1NC(=O)Cn1c(-c2nonc2N)nc2ccccc21,17.4%
6,Cn1c(C(=O)NCCN2CCN(c3ccccc3F)CC2)cc2c(=O)n(C)c3ccccc3c21,7.7%
7,COC(=O)c1[nH]c2c(c1C)C(=O)CCC2,3.6%
8,C=CCn1c(=N)n(CC(O)COc2ccc(OC)cc2)c2ccccc21 (stereo unspecified),10.9%
9,COCCCN(C(=O)Nc1ccccc1)C(C)c1ccncc1 (stereo unspecified),2.8%
10,Cc1ccccc1-c1nc(CN2CCC(C(=O)NCCCN3CCOCC3)CC2)c(C)o1,13.4%
11,CCOC(=O)CSc1nnc(CNC(=O)c2ccccc2OC)n1-c1ccc(OC)cc1,4.3%
12,CC(C)(C)OC(=O)N1CCC(C(=O)N2CCCCCC2)CC1,7.5%
13,COc1ccc(Cl)c(N2CCN(CCCNC(=O)Nc3ccc(C)cc3)CC2)c1,12%
14,COC(=O)Nc1sccc1C(=O)Nc1sccc1C(=O)OC,8.85%
15,Cc1ccc(C2=Nc3ccccc3NC(C)(c3ccc(C)o3)C2)o1 (stereo unspecified),10.1%
16,CCOC(=O)c1cc2c(=O)n3ccccc3nc2n(CCCOC)c1=NC(=O)c1cccnc1,5.75%
17,CCOC(=O)c1[nH]c(C)c(C(=O)NC2CCCCCC2)c1C,8.6%
18,CCN1CCN(c2ncc(C(=O)Nc3cc(Cl)c(OC)cc3OC)c3ccccc23)CC1,19.2%
19,COC(=O)c1cc2oc3ccccc3c2n1CC(=O)Nc1ccccc1OC,8.8%

# Source: PubChem BioAssay AID1069 (NMMLSC, 2008)
